# Measured values published in ChEMBL document CHEMBL3988442, “University of Dundee, Small-Polar-MMV Screening Library” (2021).
# In all, about 48,000 compounds went through this assay and about 13,000 (27%) showed an effect of 50% or more. The list shows a part of the results.
# System: Wolbachia pipientis
# Assay: Anti-Wolbachia Cell-Based Screen
# Format: functional
# Parameters: scale not given: in the data most compounds retested in dose-response had high values
# Details: 5 µM
row,SMILES,Percent Effect [%]
1,NC(=O)C1CCN(c2nccc(-c3c[nH]nc3C3CCCCC3)n2)CC1,81.82
2,CCc1ccc(C2COCCN2C(=O)Nc2cc(C)on2)o1 (centres undefined),-5.597
3,CC(C)CC(=O)N1CCC(Nc2nc(O)cc(-c3ccsc3)n2)CC1,93.38
4,Cc1cnn(CC2CCCN2Cc2nccn2C)c1 (centres undefined),-1.089
5,Cc1oncc1NS(=O)(=O)c1c[nH]c2ncccc12,-22.29
6,CN(C)S(=O)(=O)N1CCC2(COCc3cnc(-c4ccccc4)nc32)C1 (centres undefined),7.187
7,Cc1ncc(-c2ccnc(NCCc3ccc(F)cc3)n2)c(=O)[nH]1,69.11
8,CCOCCn1c(=O)n(Cc2ccccc2F)c2cc(C(=O)O)cnc21,-1.705
9,N#Cc1ccc(OC2CCN(C(=O)COCC3CCCO3)CC2)cc1 (centres undefined),-13.18
10,Nc1nc(C2CCN(C(=O)c3cncs3)CC2)cs1,-2.594
11,COCCNC(=O)C1CN(C(N)=O)Cc2ccnn2C1 (centres undefined),100.3
12,CN(C)S(=O)(=O)NCc1nc(-c2cccc(F)c2)c(-c2ccccn2)[nH]1,-1.399
13,CC(C)c1noc(C(C)N2CCN(Cc3ccco3)CC2)n1 (centres undefined),-4.875
14,CCCN(C)CC1CCN(c2ccc(Br)c(C)n2)C1 (centres undefined),-15.16
15,CS(=O)(=O)CCc1ncnn1-c1ccc(F)c(Cl)c1,-1.677
16,CCCc1nc(C)cc(N2CCC3(CCC(=O)N(C4CC4)C3)CC2)n1,-0.6506
17,OCc1ccc(-c2nccn2CCC2=CCCCC2)o1,-8.705
18,CNC(=O)[C@@H]1C[C@H]2CN(Cc3csc(C)n3)C[C@H]2N1C(C)C.O=C(O)C(F)(F)F.O=C(O)C(F)(F)F,116.9
19,CC(Cn1cccn1)NC(=O)NCc1ccoc1 (centres undefined),138.9
20,Cc1nn(C)c2ncnc(N3CCCC(OCc4cccnc4)C3)c12 (centres undefined),4.594
21,Cc1ccc(CNC(C)c2ccc(N3CCN(C)CC3)c(F)c2)o1.Cl (centres undefined),-9.969
22,CC(=O)N(C)CC(=O)NC(CC(C)C)c1cccs1 (centres undefined),5.598
23,CS(=O)(=O)N1CCC2(COCc3cnc(-c4ccccc4)nc32)C1 (centres undefined),3.211
24,Cc1ncc2c(n1)CCCC2NC(=O)c1ccccc1Cn1cncn1 (centres undefined),-4.956
25,Cc1cc(C(=O)N2CCC3(CC(=O)NC3=O)C2)c(-c2ccccc2)o1 (centres undefined),0.657

row,SMILES,Percent Effect [%]
1,COCC(=O)NCC[C@H]1CC(C)(C)Oc2ccc(OC)cc21,109.1
2,COc1ccccc1C1(CNc2snc(Cl)c2C#N)CCCC1,-12.01
3,Cc1noc(C)c1CN(C)c1nc(C2CCCC2)nc2c1cnn2C,118.2
4,CCCC(O)CN1CCC(=O)N(CCOC)Cc2cc3c(cc21)OCO3 (centres undefined),110.9
5,CCc1ccc(C(=O)N2CCCC3(CCCC(=O)N3C)C2)cc1 (centres undefined),97.96
6,Cn1cnc2c1C(COCC1CC1)CN(Cc1ccsc1)C2 (centres undefined),3.226
7,CC1CCN(CCNC(=O)C2CCN(C(=O)NC(C)C)CC2)CC1,10.9
8,O=C(CN1C=Nc2ccccc2S1(=O)=O)NC1CCCCC1,-27.98
9,NC(=O)CSCCC(=O)N1CCCC1c1ccsc1 (centres undefined),-6.046
10,O=c1ccc2c([nH]1)CCN(S(=O)(=O)c1ccc3c(c1)OCCO3)C2,2.836
11,FC(F)(F)c1csc(N2CCN(Cc3ccccn3)CC2)n1,72.86
12,CCCc1nc(CN2CCCC2Cn2cncn2)no1 (centres undefined),115.4
13,CCN(C)CC1CCN(S(=O)(=O)c2cc(C)c(F)cc2Cl)C1 (centres undefined),6.524
14,CN(CCCc1ccccc1)C(=O)c1cn2c(n1)CNCC2,13.8
15,OCc1cc(C2CCCN2c2ncccn2)n[nH]1 (centres undefined),112
16,Cc1ccc(N2CCCC(NCc3ccsc3)C2)nn1 (centres undefined),-6.53
17,Cn1c(CCCNc2nccnc2C#N)nc2ccccc21,-4.565
18,NC(=O)c1cnn2c(C3CCN(CCO)CC3)ccnc12,128.9
19,CC(C(=O)Nc1ncccn1)N1CCc2[nH]nc(C(F)(F)F)c2C1 (centres undefined),-12.45
20,CCOc1c(Cl)cc(Cl)cc1CNCCCn1ccnc1,7.909
21,CCc1nc(NS(=O)(=O)c2cc(C)c(F)cc2Cl)no1,-1.735
22,Cc1ccc2c(c1)C1(CCN(C(N)=O)CC1)CN2CC1CC1,104
23,CN1C[C@@H](C(=O)NC2CCCC2)[C@@]2(COc3ccc(F)cc3C2=O)C1,83.49
24,Cc1nn(C)c(C)c1C1CCCN1C(=O)c1cc[nH]n1 (centres undefined),-0.5637
25,COC[C@@H]1CCC[C@]12CN(S(=O)(=O)c1cccs1)CCO2,-10.75

row,SMILES,Percent Effect [%]
1,CSCc1noc(CN(C)C(C)c2nc(C)sc2C)n1 (centres undefined),-2.011
2,N#Cc1c(SCCN2CCCCC2)sc2c(O)cc(O)nc12,98.27
3,O=C(Cc1ccsc1)N1CCN(CC2CC2)c2ncccc2C1.O=C(O)C(F)(F)F,-24.66
4,CC1CCCCN1CCN(C)C(=O)c1cc(CN2CCC(O)CC2)on1 (centres undefined),0.4872
5,Cc1nc(C2CCCN2C(=O)CNS(C)(=O)=O)no1 (centres undefined),-1.869
6,CN(C)Cc1ccnc(C2CN(CCCc3ccccc3)CCO2)n1 (centres undefined),114
7,CO[C@H]1C[C@@H]2CN(C(=O)c3ccc(C)s3)C[C@@H]2C1,128.5
8,O=C(NCCn1cccn1)C1CCC(=O)N(CC2CCCCC2)C1 (centres undefined),7.611
9,Cc1nc(N2CCOCC2)nc2c1CCN(Cc1ccsc1)CC2.O=C(O)C(F)(F)F,-7.325
10,Cl.NC1CCN(C(=O)c2c(F)cccc2Br)CC1,2.266
11,O=C(Nc1nncs1)N(Cc1cccc(O)c1)C1CC1,-1.611
12,Cl.Cl.Cn1cc(CN2CCc3c(CNC(=O)C4CC4)cncc3C2)cn1,-6.421
13,CCc1nc(CN2CCCC(N(C)Cc3cnn(C)c3)C2)no1 (centres undefined),10.72
14,O=C(NC[C@H]1OC[C@@H]2CCN(Cc3ccco3)C[C@@H]21)c1ccsc1.O=C(O)C(F)(F)F,14.6
15,CCc1nnc2n1CCN(CC(=O)Nc1cc(C(C)(C)C)nn1C)C2,-9.721
16,Cc1ccc2oc(=O)n(CCC(=O)N3CCN(C)C(=O)C3)c2c1,7.292
17,Cc1nc(C(C)C)sc1C(=O)N(C)Cc1cnn(C)c1,-3.073
18,CCC(NC(=O)c1cc(NC(C)=O)ccc1Cl)c1cc(C)ccn1 (centres undefined),-8.351
19,Cc1ccc(CN2CC[C@H]3CO[C@H](CN4CCN(C)CC4)[C@H]3C2)o1.O=C(O)C(F)(F)F.O=C(O)C(F)(F)F.O=C(O)C(F)(F)F,-46.51
20,O=C(O)C(F)(F)F.O=C(c1n[nH]c2c1CCN(Cc1nccs1)C2)N1CCCC1,1.297
21,Cc1nccn1C1CCCN(C(=O)Cn2ccc(=O)n(C)c2=O)C1 (centres undefined),-5.053
22,Cc1ccc(C2(O)CCN(C(=O)CCn3c(C)cccc3=O)CC2)nc1,106.7
23,CC(C)(Oc1ccc(C(N)=O)cc1)C(=O)N(CCC#N)C1CC1,118.6
24,c1ccc(NCc2cn3c(n2)CN(Cc2ccoc2)CC3)nc1,6.648
25,COc1cc(OC)c(-c2nc3c([nH]2)c(C2CC2)nn3C)cc1OC,11.95

row,SMILES,Percent Effect [%]
1,O=C(Cc1cccc(F)c1)NCCNCc1ccc2c(c1)CCO2,-2.552
2,O=C(O)C(c1ccc2c(c1)OCO2)N1CCC(C(=O)N2CCCC2)CC1 (centres undefined),0.296
3,Cn1ccnc1CN1C[C@@H](F)[C@@H](OCc2nc3cnccc3[nH]2)C1,4.118
4,Cc1cc(N2CCN(Cc3ccccc3)CC(O)C2)cc(C)n1 (centres undefined),-18.63
5,CN(C)S(=O)(=O)N1CCCC1c1cccc(-n2ccnc2)n1 (centres undefined),119.1
6,O=C(c1cccnc1OCC(F)(F)F)N1CCCn2ncnc21,-8.478
7,Cc1cc(C)cc(NC(=O)N(CCC#N)CCCN(C)C)c1,13.87
8,Cc1csc(C(C)(C)NCCNS(C)(=O)=O)n1,-2.878
9,Cc1ccc(NC(=O)c2cccc(OCc3nnnn3C)c2)nc1,97.4
10,COCCN1CC(C(=O)NCc2ccc(C)s2)CC1=O (centres undefined),-3.089
11,COc1ccc(-c2n[nH]c(C)c2CC(=O)NCCN2CCOCC2)cc1,95.82
12,CCn1cnnc1CNC(=O)N(C)Cc1c(F)cccc1Cl,-9.877
13,Cc1ccc2c(c1)OC(C)(C)CC2NC(=O)C1CCN(C)CC1 (centres undefined),-0.1155
14,CC(c1ncc(C(C)(C)C)o1)N1CCN(Cc2ccco2)CC1 (centres undefined),19.54
15,COCCn1ccnc1CN(Cc1ccccn1)Cc1sccc1C,-1.6
16,Cn1cc(CN(C(=O)c2ccc(O)c(Cl)c2)C2CC2)cn1,100.3
17,COCC(=O)N1CC2=CC(C)(C)COc3ccc(OC)c(c32)C1,86.58
18,Cc1nn(-c2ccccc2)cc1C(=O)N1CCCC1c1cnn(C)c1 (centres undefined),105.2
19,COCC(=O)N1CCN(CC2CC2)c2ncccc2C1,17.09
20,Cc1ccn(CCC(=O)NCc2ccco2)n1,113.3
21,O=C1NCC2(CCCN(Cc3ccccc3F)C2)Oc2ccccc21 (centres undefined),-7.876
22,O=C(O)C(=O)O.c1csc(CN2CC(c3nc(-c4cnccn4)no3)C2)c1,14.88
23,Cc1cc(N(C)C)nc(N2CCN(Cc3nccn3C)CC2)n1,-14.83
24,Cc1ccc(OCCCC(=O)NC(C)c2ccc(S(N)(=O)=O)cc2)cc1 (centres undefined),31.07
